The results in this text go back to PMC7862700, “An all-to-all approach to the identification of sequence-specific readers for epigenetic DNA modifications on cytosine”.

What all share (assay): DAPPL (digital affinity profiling via proximity ligation, sequencing); 10 mM Tris-HCl pH 7.5, 50 mM NaCl, 1 mM DTT, 4% glycerol, room temperature, 30 min; GST-TFs on glutathione beads, 16-mer random dsDNA library, 0.1% formaldehyde crosslink after washing; high values mean tight binding
One assay deals with T1, FEV (Homo sapiens, UniProt Q99581 1-238).
T1 sequence: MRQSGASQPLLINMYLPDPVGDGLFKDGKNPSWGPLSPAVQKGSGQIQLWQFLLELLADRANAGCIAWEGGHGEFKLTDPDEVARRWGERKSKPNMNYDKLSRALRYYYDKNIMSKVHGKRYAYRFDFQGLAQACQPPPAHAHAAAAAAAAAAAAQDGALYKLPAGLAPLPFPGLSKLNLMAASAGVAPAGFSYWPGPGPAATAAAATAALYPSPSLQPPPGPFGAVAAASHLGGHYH
Particulars: protein: recombinant; tags: N-terminal GST; dsDNA, one strand shown. In short, it runs like this:
(§1)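 Binding signal is defined as a hexamer's read frequency for one factor over its frequency for the tag-only sample. To obtain reads, GST-fused human transcription factors were expressed in yeast, captured on glutathione beads, barcoded with DNA and pooled with that sample. Pools met 200 nmole of a 16-mer random double-stranded DNA library in Tris/NaCl/DTT/glycerol buffer for 30 min at room temperature before washing, 0.1% formaldehyde crosslinking, proximity ligation (BsaI/T4 ligase, 1 h, 37 °C), PCR and Illumina NextSeq500 sequencing.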

For another assay, the target named is ETV5 (Homo sapiens, UniProt P41161 1-510). The settings on record: protein: recombinant; tags: N-terminal GST; dsDNA, one strand shown. In short, it runs like this:
as §1

The target of the next assay is HSF1 (Homo sapiens, UniProt Q00613 1-529). The settings on record: protein: recombinant; tags: N-terminal GST; chain copies: 3; dsDNA, one strand shown. In short, it runs like this:
as §1

A further assay has as its target T2, SPIC (Homo sapiens, UniProt Q8N5J4 1-248).
T2 sequence: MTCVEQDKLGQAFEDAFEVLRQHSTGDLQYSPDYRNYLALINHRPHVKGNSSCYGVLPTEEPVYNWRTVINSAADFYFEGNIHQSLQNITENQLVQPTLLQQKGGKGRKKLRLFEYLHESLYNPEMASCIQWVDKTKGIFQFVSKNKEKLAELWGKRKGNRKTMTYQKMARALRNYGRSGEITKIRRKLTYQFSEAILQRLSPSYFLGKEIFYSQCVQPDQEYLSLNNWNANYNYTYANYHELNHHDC
The settings on record: protein: recombinant; tags: N-terminal GST; dsDNA, one strand shown. Put shortly: as §1

For a further assay, the target named is ELF4 (Homo sapiens, UniProt Q99607 1-663). The settings on record: protein: recombinant; tags: N-terminal GST; dsDNA, one strand shown. Put shortly: as §1
Chain of ELF4 (Q99607 whole entry): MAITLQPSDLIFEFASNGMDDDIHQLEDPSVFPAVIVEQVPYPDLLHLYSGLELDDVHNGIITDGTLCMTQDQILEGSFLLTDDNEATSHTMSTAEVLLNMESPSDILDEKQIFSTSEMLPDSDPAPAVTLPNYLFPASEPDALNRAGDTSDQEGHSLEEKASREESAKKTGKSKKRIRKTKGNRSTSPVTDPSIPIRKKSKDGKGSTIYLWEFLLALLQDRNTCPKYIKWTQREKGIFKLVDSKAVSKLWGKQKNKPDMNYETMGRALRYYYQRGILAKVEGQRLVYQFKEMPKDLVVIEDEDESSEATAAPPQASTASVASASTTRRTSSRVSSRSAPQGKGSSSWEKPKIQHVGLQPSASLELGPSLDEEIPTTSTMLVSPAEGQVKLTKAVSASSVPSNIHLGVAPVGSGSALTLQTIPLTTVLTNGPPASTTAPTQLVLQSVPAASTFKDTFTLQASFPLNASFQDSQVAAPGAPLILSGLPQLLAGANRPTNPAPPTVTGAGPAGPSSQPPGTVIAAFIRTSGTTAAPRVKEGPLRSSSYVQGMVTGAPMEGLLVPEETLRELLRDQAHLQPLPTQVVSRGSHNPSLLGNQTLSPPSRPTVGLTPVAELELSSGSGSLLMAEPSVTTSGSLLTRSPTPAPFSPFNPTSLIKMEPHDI
For the next assay, the target named is T3, ELK4 (Homo sapiens, UniProt P28324-2 1-405).
T3 sequence: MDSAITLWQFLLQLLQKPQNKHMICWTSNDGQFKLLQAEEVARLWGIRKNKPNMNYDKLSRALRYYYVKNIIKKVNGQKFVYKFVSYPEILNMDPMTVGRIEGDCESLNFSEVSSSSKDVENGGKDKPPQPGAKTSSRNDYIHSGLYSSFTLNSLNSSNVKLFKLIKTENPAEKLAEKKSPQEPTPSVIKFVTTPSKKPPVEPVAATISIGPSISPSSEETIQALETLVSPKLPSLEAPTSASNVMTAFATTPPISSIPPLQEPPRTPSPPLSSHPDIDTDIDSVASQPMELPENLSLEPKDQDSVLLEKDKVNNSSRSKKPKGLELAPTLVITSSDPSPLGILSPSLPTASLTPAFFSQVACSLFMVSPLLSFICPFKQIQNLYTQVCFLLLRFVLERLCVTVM
Particulars: protein: recombinant; tags: N-terminal GST; dsDNA, one strand shown. Put shortly: as §1

A further assay has as its target T4, ETV2 (Homo sapiens, UniProt O00321 1-342).
T4 sequence: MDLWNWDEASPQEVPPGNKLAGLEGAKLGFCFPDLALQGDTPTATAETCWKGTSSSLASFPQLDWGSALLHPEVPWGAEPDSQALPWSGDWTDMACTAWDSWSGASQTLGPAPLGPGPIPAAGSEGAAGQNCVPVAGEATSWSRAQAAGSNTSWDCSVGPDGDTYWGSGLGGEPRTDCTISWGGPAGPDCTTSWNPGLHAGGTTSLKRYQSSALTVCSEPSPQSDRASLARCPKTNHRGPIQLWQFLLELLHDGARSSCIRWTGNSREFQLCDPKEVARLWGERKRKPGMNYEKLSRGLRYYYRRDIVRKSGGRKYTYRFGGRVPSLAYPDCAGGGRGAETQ
The settings on record: protein: recombinant; tags: N-terminal GST; dsDNA, one strand shown. Put shortly:
as §1

For a further assay, the target named is T5, ELF3 (Homo sapiens, UniProt P78545 1-371).
T5 sequence: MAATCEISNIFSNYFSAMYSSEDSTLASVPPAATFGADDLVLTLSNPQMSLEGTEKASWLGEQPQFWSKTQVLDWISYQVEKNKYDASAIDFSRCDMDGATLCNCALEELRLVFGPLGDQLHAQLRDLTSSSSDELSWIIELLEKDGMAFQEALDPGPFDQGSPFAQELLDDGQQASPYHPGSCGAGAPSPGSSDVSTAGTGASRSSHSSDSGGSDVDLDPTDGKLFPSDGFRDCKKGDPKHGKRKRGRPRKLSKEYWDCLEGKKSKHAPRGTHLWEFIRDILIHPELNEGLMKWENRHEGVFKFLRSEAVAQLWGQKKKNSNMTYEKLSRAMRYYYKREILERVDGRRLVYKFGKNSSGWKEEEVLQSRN
The settings on record: protein: recombinant; tags: N-terminal GST; dsDNA, one strand shown. Put shortly: as §1

The next assay addresses CRX (Homo sapiens, UniProt O43186 1-299). The settings on record: protein: recombinant; tags: N-terminal GST; dsDNA, one strand shown. In short, it runs like this: as §1
The next assay deals with ETV1 (Homo sapiens, UniProt P50549 1-477). The settings on record: protein: recombinant; tags: N-terminal GST; dsDNA, one strand shown. In short, it runs like this: as §1
Chain of ETV1 (P50549 whole entry): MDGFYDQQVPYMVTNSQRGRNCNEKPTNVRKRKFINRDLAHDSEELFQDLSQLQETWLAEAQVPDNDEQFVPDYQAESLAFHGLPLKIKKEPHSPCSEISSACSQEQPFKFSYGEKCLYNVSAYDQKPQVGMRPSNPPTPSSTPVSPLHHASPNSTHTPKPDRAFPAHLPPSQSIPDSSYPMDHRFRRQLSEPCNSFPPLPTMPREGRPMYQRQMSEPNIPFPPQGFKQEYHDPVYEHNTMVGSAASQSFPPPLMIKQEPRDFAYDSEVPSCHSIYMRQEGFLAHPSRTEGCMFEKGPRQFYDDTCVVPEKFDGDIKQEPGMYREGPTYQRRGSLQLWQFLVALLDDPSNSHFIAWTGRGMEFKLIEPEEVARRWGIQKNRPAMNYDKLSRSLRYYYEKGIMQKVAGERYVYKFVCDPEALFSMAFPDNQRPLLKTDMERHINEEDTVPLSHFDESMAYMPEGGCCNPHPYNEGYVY
Another assay concerns the target T6, ERF (Homo sapiens, UniProt P50548 1-548).
T6 sequence: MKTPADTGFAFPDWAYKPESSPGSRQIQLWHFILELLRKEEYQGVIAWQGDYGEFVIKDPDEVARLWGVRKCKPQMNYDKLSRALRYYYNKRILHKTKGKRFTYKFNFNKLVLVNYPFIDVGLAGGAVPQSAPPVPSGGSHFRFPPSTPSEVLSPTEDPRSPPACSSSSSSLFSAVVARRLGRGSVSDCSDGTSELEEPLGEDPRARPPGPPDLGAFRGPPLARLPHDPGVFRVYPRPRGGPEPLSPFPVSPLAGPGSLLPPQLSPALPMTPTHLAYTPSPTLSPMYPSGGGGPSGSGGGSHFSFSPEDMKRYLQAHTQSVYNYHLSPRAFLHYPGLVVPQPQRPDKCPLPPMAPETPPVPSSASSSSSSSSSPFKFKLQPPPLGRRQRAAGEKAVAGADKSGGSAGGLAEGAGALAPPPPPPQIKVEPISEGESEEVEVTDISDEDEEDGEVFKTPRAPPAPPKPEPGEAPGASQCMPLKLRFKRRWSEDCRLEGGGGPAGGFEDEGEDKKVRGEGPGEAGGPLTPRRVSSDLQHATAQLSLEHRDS
Particulars: protein: recombinant; tags: N-terminal GST; dsDNA, one strand shown. Put shortly: as §1

A further assay addresses T7, ETV3L (Homo sapiens, UniProt Q6ZN32 1-361).
T7 sequence: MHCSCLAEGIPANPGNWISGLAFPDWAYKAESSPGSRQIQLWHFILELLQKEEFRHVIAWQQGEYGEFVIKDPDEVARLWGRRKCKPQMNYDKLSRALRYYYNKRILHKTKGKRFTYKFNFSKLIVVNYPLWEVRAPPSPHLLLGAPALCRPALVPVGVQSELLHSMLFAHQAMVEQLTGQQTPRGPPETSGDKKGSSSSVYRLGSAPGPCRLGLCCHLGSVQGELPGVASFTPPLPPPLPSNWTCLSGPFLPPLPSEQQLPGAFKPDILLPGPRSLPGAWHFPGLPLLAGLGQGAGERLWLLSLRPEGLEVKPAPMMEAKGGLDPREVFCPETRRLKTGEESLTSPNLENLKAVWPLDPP
Particulars: protein: recombinant; tags: N-terminal GST; dsDNA, one strand shown. Put shortly:
as §1

Another assay addresses T8, ETS2 (Homo sapiens, UniProt P15036 1-469).
T8 sequence: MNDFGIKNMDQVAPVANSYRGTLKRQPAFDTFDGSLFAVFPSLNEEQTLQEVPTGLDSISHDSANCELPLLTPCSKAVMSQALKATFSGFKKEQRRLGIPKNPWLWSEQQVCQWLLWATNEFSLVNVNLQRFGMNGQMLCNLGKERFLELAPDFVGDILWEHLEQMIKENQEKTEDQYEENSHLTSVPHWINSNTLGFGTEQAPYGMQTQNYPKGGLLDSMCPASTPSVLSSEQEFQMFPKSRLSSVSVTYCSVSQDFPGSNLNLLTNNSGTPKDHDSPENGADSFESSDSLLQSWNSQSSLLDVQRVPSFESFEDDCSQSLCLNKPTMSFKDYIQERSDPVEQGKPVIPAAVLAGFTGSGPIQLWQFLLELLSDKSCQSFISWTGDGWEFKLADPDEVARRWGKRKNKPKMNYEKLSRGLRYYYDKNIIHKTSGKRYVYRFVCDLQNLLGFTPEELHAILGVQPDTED
Particulars: protein: recombinant; tags: N-terminal GST; dsDNA, one strand shown. In short, it runs like this:
as §1

The target in a further assay is T9, SPDEF (Homo sapiens, UniProt O95238 1-335).
T9 sequence: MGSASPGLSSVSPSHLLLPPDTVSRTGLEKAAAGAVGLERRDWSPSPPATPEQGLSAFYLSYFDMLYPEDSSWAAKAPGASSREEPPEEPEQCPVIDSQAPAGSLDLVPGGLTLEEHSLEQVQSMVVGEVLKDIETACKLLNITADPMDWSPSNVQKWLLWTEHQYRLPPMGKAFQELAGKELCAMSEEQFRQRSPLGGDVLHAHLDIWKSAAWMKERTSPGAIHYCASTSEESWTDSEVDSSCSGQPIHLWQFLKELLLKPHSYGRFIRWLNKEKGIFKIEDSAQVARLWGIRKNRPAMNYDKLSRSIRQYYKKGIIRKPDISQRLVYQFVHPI
Particulars: protein: recombinant; tags: N-terminal GST; dsDNA, one strand shown. In short, it runs like this:
as §1

The target of the next assay is T10, ETV7 (Homo sapiens, UniProt Q9Y603 1-341).
T10 sequence: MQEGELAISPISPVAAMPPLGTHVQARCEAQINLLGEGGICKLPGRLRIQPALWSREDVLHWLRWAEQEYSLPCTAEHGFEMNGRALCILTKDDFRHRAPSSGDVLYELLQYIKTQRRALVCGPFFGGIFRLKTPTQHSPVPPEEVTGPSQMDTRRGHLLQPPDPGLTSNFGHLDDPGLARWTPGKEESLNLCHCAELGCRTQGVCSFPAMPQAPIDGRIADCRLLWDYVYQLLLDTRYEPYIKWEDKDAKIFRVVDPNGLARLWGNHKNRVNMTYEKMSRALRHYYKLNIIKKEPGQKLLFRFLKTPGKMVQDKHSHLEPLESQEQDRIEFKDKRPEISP
Particulars: protein: recombinant; tags: N-terminal GST; dsDNA, one strand shown. In short, it runs like this: as §1

The next assay has as its target T11, ELF5 (Homo sapiens, UniProt Q9UKW6-2 1-255).
T11 sequence: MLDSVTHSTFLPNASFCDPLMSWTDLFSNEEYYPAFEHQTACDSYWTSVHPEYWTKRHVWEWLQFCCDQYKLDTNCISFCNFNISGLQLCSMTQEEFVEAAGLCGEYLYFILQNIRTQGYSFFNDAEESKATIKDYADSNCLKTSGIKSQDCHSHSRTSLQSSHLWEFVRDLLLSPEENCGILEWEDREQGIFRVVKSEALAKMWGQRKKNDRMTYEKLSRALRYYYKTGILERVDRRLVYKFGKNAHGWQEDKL
Particulars: protein: recombinant; tags: N-terminal GST; dsDNA, one strand shown. Put shortly: as §1

The next assay deals with T12, ETV3 (Homo sapiens, UniProt P41162-2 1-143).
T12 sequence: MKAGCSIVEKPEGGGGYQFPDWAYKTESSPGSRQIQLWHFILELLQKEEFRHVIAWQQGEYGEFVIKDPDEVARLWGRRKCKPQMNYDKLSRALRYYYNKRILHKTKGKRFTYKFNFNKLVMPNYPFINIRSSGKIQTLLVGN
The settings on record: protein: recombinant; tags: N-terminal GST; dsDNA, one strand shown. Put shortly:
as §1

The target of another assay is ETV6 (Homo sapiens, UniProt P41212 1-452). Particulars: protein: recombinant; tags: N-terminal GST; dsDNA, one strand shown. In short, it runs like this: as §1
Chain of ETV6 (P41212 whole entry): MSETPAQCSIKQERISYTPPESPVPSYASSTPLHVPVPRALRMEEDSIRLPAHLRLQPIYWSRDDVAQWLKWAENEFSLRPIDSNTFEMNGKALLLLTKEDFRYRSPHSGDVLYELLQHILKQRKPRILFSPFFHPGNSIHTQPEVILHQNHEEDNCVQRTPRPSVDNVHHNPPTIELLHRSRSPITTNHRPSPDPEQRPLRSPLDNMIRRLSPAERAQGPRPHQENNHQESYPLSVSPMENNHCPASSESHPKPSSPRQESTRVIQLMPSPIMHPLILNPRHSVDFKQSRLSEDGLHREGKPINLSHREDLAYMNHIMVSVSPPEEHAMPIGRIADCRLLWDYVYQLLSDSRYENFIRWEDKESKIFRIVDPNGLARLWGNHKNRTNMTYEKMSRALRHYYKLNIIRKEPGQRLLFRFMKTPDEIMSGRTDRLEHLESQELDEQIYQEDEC

Chain of ETV5 (P41161 whole entry): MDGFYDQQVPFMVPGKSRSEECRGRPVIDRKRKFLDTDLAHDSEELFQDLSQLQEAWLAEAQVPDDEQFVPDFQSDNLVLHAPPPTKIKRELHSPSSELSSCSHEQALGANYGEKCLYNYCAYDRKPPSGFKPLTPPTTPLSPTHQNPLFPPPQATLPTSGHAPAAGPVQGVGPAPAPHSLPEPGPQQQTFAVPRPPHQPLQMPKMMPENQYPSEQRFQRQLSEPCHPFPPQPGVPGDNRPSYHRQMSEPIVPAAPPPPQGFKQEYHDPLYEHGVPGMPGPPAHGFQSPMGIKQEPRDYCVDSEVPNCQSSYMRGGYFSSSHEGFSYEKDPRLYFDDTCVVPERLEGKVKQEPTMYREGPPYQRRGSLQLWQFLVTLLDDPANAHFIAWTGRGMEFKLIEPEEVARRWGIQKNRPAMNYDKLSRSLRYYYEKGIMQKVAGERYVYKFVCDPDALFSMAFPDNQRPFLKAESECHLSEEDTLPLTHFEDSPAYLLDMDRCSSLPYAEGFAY
Chain of HSF1 (Q00613 whole entry): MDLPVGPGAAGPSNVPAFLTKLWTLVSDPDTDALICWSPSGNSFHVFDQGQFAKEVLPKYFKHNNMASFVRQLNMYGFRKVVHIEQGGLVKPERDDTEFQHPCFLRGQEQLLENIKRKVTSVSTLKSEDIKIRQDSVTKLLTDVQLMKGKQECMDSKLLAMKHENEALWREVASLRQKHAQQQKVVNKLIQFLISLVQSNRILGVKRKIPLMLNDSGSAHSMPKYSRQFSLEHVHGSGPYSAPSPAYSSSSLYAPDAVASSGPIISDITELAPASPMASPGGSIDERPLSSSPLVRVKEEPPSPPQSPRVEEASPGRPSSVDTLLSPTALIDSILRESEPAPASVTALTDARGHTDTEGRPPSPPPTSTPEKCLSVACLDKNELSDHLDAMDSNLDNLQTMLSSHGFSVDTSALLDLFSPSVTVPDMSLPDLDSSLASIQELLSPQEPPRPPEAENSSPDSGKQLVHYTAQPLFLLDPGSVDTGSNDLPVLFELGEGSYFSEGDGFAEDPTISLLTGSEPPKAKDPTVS
Chain of CRX (O43186 whole entry): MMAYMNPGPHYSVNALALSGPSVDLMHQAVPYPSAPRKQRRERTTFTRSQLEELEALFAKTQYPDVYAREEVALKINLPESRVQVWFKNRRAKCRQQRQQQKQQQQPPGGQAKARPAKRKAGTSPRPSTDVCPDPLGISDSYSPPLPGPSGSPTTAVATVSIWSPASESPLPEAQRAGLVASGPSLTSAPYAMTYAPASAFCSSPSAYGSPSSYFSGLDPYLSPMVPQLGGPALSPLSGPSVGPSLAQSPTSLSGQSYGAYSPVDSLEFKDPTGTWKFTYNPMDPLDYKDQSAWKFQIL

Consider ACGCTA, for which the binding signal in the assay with FEV was 1.13 fold enrichment (6-mer frequency, TF over GST control); with ETV5, 1.17 fold enrichment (6-mer frequency, TF over GST control); with HSF1, 1.12 fold enrichment (6-mer frequency, TF over GST control); with SPIC, 1.09 fold enrichment (6-mer frequency, TF over GST control); with ELF4 it was 1.25 fold enrichment (6-mer frequency, TF over GST control); in the assay with ELK4 it was 1.06 fold enrichment (6-mer frequency, TF over GST control). Moreover, the binding signal is 1.28 fold enrichment (6-mer frequency, TF over GST control) with ETV2; 1.17 fold enrichment (6-mer frequency, TF over GST control) in the assay with ELF3; 1.18 fold enrichment (6-mer frequency, TF over GST control) with CRX; 1.09 fold enrichment (6-mer frequency, TF over GST control) in the assay with ETV1; 1.2 fold enrichment (6-mer frequency, TF over GST control) with ERF; 1.12 fold enrichment (6-mer frequency, TF over GST control) with ETV3L. In addition, the binding signal was 1.01 fold enrichment (6-mer frequency, TF over GST control) with ETS2; 1.15 fold enrichment (6-mer frequency, TF over GST control) with SPDEF; 1.17 fold enrichment (6-mer frequency, TF over GST control) with ETV7; 1.12 fold enrichment (6-mer frequency, TF over GST control) with ELF5; 1.21 fold enrichment (6-mer frequency, TF over GST control) with ETV3; 1.08 fold enrichment (6-mer frequency, TF over GST control) with ETV6.
